Data as given in ChEMBL document CHEMBL1961873, “Compounds: GSK PKIS; Assays: Nanosyn kinase panel” (2012).
Several values for one entry are separate records, joined by “and”; a condition that tells them apart may be missing. Equal entries are not always repeated.

What was measured:
[1] = test system: Proto-oncogene tyrosine-protein kinase receptor Ret (Homo sapiens), P07949 [Y791F]; details: at 1 µM
[2] = biological target: Macrophage-stimulating protein receptor (Homo sapiens) (UniProt Q04912); details: at 0.1 µM
[3] = biological target: Macrophage-stimulating protein receptor (Homo sapiens) (UniProt Q04912); details: at 1 µM
[4] = biological target: Proto-oncogene tyrosine-protein kinase ROS (Homo sapiens) (UniProt P08922); details: at 0.1 µM
[5] = biological target: Proto-oncogene tyrosine-protein kinase ROS (Homo sapiens) (UniProt P08922); details: at 1 µM
[6] = biological target: Proto-oncogene tyrosine-protein kinase Src (Homo sapiens) (UniProt P12931); details: at 0.1 µM
[7] = biological target: Proto-oncogene tyrosine-protein kinase Src (Homo sapiens) (UniProt P12931); details: at 1 µM
[8] = biological target: Tyrosine-protein kinase Srms (Homo sapiens) (UniProt Q9H3Y6); details: at 0.1 µM
[9] = biological target: Tyrosine-protein kinase Srms (Homo sapiens) (UniProt Q9H3Y6); details: at 1 µM
[10] = biological target: Tyrosine-protein kinase SYK (Homo sapiens) (UniProt P43405); details: at 0.1 µM;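 also: reported percentages are mean inhibition values for SYK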

Sequence of Macrophage-stimulating protein receptor (Homo sapiens) (Q04912 25-304 limits assumed): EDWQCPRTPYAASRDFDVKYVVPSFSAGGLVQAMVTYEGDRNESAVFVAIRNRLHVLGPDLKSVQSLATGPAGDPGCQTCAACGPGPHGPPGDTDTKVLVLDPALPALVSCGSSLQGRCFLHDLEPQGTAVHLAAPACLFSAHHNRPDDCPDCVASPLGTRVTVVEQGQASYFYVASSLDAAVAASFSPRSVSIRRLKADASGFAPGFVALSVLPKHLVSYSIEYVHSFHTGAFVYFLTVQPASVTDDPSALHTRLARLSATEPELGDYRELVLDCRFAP
Sequence of Macrophage-stimulating protein receptor (Homo sapiens) (Q04912 310-1400 limits assumed): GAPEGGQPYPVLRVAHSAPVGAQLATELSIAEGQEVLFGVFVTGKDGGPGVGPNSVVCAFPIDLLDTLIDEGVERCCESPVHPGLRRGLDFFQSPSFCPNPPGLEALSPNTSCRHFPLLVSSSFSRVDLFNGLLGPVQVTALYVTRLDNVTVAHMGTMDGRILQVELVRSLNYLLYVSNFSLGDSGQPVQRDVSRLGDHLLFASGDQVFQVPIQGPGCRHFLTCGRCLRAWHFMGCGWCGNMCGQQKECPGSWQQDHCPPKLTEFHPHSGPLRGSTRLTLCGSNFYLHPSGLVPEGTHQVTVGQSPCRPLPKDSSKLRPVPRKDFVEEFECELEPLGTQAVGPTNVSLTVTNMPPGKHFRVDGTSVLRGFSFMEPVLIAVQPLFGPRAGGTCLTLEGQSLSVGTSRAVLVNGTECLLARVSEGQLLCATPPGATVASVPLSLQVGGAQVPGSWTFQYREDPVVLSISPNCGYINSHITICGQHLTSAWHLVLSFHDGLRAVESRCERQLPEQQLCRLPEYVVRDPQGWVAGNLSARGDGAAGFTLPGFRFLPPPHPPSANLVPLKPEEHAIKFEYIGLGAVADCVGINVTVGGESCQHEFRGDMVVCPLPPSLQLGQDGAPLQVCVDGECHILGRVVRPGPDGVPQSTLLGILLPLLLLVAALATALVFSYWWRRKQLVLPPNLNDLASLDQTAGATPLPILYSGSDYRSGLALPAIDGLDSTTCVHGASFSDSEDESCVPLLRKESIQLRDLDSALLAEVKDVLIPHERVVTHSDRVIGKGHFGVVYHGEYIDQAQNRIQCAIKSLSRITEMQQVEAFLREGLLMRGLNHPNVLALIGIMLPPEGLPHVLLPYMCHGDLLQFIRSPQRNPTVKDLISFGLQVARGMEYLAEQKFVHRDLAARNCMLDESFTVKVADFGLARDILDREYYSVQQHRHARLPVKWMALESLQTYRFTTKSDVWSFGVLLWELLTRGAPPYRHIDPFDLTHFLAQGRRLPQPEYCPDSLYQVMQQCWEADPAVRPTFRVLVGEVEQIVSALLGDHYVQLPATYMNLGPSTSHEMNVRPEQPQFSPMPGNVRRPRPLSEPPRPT
Sequence of Proto-oncogene tyrosine-protein kinase ROS (Homo sapiens) (P08922 whole entry): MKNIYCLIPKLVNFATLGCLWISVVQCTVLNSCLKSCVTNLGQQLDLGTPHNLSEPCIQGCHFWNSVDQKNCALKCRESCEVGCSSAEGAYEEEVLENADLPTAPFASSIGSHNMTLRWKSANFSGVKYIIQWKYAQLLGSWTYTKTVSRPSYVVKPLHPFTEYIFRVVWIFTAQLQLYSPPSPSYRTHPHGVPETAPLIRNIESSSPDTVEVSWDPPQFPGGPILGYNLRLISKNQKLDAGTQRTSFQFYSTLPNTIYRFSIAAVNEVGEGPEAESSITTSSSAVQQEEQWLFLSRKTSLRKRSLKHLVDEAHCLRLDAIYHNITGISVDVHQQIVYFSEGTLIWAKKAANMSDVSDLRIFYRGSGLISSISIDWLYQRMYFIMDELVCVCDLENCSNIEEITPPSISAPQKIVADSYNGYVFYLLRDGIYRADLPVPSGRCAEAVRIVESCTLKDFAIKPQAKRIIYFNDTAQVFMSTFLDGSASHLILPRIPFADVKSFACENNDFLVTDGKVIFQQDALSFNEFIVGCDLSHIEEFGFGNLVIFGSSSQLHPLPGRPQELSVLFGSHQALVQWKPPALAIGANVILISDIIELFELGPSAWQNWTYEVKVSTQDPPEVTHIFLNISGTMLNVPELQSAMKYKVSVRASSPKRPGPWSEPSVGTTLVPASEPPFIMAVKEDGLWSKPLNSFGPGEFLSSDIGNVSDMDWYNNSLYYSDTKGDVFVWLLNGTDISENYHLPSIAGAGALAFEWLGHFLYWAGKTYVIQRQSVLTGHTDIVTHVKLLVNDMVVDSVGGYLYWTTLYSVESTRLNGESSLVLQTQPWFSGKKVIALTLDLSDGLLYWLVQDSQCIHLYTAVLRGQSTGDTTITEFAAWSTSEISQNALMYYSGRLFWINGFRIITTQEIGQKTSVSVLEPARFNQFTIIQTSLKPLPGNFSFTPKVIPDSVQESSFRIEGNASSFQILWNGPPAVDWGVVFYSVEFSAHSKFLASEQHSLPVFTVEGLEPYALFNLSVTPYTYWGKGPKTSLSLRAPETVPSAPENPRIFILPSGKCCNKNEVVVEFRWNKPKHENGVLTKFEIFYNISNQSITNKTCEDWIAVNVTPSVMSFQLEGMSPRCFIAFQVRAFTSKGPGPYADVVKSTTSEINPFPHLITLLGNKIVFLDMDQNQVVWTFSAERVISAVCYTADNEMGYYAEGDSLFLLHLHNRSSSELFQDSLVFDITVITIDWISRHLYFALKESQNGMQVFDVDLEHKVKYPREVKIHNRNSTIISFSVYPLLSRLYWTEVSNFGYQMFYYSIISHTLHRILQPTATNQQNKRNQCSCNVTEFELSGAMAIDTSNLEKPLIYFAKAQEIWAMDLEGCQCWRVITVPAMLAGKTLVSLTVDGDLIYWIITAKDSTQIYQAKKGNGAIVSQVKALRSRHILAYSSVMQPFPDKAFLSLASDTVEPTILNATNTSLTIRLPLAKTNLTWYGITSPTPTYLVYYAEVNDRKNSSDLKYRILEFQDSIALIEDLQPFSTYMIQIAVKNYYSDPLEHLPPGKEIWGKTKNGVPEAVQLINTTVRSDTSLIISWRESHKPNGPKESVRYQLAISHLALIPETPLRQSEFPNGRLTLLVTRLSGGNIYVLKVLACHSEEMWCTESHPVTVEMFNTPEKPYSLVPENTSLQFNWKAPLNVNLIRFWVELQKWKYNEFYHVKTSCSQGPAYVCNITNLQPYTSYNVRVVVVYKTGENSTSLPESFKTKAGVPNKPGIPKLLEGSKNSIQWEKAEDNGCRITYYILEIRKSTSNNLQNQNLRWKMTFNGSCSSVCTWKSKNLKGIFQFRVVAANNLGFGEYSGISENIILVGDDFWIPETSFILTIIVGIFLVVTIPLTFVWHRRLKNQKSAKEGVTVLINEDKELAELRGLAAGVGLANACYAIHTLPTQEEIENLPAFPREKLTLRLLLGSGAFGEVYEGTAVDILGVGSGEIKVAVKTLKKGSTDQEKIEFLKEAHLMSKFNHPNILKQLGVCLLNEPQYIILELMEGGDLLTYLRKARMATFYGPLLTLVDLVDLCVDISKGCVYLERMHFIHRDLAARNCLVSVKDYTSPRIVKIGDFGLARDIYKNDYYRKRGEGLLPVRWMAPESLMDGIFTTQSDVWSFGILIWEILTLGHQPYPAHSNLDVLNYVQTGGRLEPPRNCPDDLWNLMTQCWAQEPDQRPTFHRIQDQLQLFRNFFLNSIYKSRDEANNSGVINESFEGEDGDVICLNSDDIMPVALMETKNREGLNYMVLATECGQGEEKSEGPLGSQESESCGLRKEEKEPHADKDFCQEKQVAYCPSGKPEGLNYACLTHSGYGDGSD
Sequence of Tyrosine-protein kinase Srms (Homo sapiens) (Q9H3Y6 whole entry): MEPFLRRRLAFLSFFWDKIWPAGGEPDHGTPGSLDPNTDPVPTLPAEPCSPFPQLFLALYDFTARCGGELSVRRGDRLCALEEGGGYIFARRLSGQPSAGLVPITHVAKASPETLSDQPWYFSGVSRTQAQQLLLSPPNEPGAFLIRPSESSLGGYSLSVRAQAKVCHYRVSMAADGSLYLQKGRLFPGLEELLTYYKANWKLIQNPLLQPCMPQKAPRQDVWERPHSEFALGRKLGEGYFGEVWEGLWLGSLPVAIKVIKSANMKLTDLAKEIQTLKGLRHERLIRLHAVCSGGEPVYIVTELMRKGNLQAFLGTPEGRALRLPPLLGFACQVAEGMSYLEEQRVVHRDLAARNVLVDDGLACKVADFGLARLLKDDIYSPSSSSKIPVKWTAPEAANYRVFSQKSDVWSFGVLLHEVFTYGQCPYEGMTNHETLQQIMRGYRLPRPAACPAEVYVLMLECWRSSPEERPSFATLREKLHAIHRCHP
Sequence of Proto-oncogene tyrosine-protein kinase Src (Homo sapiens) (P12931 2-536 limits assumed): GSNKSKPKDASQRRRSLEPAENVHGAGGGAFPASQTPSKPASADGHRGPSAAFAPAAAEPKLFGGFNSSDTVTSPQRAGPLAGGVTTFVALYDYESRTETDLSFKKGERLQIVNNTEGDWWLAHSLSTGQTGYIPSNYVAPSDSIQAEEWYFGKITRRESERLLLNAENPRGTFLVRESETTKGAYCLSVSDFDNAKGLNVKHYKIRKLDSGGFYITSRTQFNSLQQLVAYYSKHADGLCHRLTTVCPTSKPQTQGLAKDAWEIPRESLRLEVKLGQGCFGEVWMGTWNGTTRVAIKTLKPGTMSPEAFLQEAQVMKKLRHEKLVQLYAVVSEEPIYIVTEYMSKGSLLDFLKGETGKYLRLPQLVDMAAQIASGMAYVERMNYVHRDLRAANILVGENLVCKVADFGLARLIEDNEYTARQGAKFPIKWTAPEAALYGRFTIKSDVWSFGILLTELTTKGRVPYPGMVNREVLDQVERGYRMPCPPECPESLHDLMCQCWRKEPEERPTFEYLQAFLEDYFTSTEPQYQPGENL

Row | Structure (SMILES) | inhibition [1] | inhibition [2] | inhibition [3] | inhibition [4] | inhibition [5] | inhibition [6] | inhibition [7] | inhibition [8] | inhibition [9] | inhibition [10]
1 | CN1CCN(Cc2ccc(-c3cc4ncnc(Nc5ccc(OCc6cccc(F)c6)c(Cl)c5)c4s3)o2)CC1 | 11.4% and 17.4% | 3.2% and 3.55% | 10.2% and 6.54% | 3.07% and 6.46% | 6.26% and 12.4% | 4.74% | 13.4% and 18.3% | -1.16% and -1.22% | 0.02% and -0.37% | 0.19% and -1.76%
2 | CS(=O)(=O)CCNCc1ccc(-c2ccc3ncnc(Nc4ccc(OCc5cccc(C(F)(F)F)c5)cc4)c3c2)o1 | 6.5% | -1.41% | 3.05% | 6.2% | 8.72% | 9.03% | 15.8% | -3.48% | -3.22% | -1.19%
3 | COc1cccc(-n2ncc3c(N/N=C/c4ccc(C(=O)NCCN(C)C)cc4)ncnc32)c1 | 72.4% | 28.8% | 66.3% | 11.2% | 41.7% | 65% | 89.7% | 2.52% | 19.9% | -2.88%
4 | NC(=O)c1ccc2c(-c3ccnc(NCCCO)n3)c(-c3ccc(F)cc3)nn2c1 | 19.4% | 2.03% | 9.13% | 8.51% | 10.6% | 0.24% | 12.9% | 15% | 4.79% | -5.36%
5 | Cc1ccc(-c2cc3c(NC(=O)C4CC4)ncnc3o2)cc1 | 12.9% | -0.25% | 11.4% | 11.1% | 16.3% | 1.85% | 24.4% | -1.85% | -5.36% | -5.27%
6 | O=C(O[C@H]1CN[C@H](C#Cc2cc3ncnc(Nc4ccc(OCc5cccc(F)c5)c(Cl)c4)c3s2)C1)N1CCOCC1 | 7.29% | 1.25% | 12.9% | 6.55% | 8.8% | -0.25% | 11.3% | -2.71% | -2.76% | -7%
7 | COc1cccc(Nc2nccc(-c3cnn4ncccc34)n2)c1 | 24% | 6.23% | 15.1% | 38.2% | 71.1% | 7.33% | 41.6% | 1.25% | -1.9% | -0.98%
8 | COC(=O)Nc1nc2cc(Oc3ccc(NC(=O)Nc4ccccc4)cc3)ccc2[nH]1 | 25.8% | 7.21% | 8.17% | 2.15% | 2.86% | 5.93% | 7.76% | 0.48% | -1.09% | -5.19%
9 | CN1CCC(C(=O)Nc2n[nH]c3nc(-c4ccc(O)cc4)c(Br)cc23)CC1 | 20.8% and 5.43% | -1.02% and 7.11% | 6.18% and 11.8% | 5.2% and 4.89% | 10.4% and 1.96% | 6.76% and 6.26% | 9.87% and 8.29% | -2.12% and 1.04% | -1.75% and -1% | -0.18% and 0.92%
10 | CCS(=O)(=O)c1ccc(OC)c(Nc2ncc(-c3cccc(F)c3)o2)c1 | 56.6% | 10.3% | 6.8% | 8.05% | 27.5% | 49.4% | 89.3% | 3.47% | 18.5% | 0.45%
11 | c1cnn2ncc(-c3ccnc(NCCCN4CCOCC4)n3)c2c1 | 0.64% | 7.49% | 0.88% | 5.24% | 8.64% | 2.26% | 5.93% | 0.14% | 1.41% | -6.13%
12 | CNC(=O)c1sc(-n2cnc3cc(OC)c(OC)cc32)cc1OCc1ccccc1C(F)(F)F | 14.2% | 1.42% | 3.32% | 3.19% | 5.06% | 6.71% | 8.35% | -1.1% | 0.5% | -0.5%
13 | Nc1ncnc2occ(-c3ccc(NC(=O)Nc4cc(C(F)(F)F)ccc4F)cc3)c12 | 85.5% and 86.1% | 6.58% and -2.93% | 12.2% and 2.9% | 4.91% and 3.1% | 28.1% and 13.7% | 10.1% and 1.77% | 48.3% and 31.9% | 0.41% and -0.6% | 0.84% and 0.62% | -4.8% and -1.07%
14 | COc1cc(N2CCN(C(C)C)CC2)ccc1Nc1nc(Nc2cccc(F)c2C(=O)O)c2cc[nH]c2n1 | 11.6% | 0.36% | 2.96% | 13.8% | 54.7% | -3.89% | 8.5% | -1.76% | 5.01% | -4.66%
15 | COc1cc(N2CCN(C(C)C)CC2)ccc1Nc1nc(Nc2cccc3ncccc23)c2cc[nH]c2n1 | 14.2% | -0.12% | 1.56% | 7.82% | 45.3% | 2% | 0.42% | 0.04% | 0.63% | -1.08%
16 | CS(=O)(=O)CCNCc1ccoc1-c1ccc2ncnc(Nc3ccc(OCc4ccccc4)cc3)c2c1 | 9.63% | 1.78% | -1.8% | 0.39% | 2% | 3.56% | 4.6% | -1.68% | -0.79% | -2.93%
17 | O=C(O[C@H]1CN[C@H](C#Cc2cc3ncnc(Nc4ccc5c(cnn5Cc5ccccc5)c4)c3s2)C1)N1CCOCC1 | 8.34% | 0.29% | 2.37% | 1.38% | -0.29% | 0.01% | -0.98% | -0.4% | 2.01% | 0.27%
18 | Nc1nonc1-c1nc2cnccc2n1C1CC1 | 6.05% and 3.67% | -0.62% and 3.72% | 9.46% and 1.74% | 7.08% and 4.44% | 15.1% and 14.1% | 3.78% and -1.17% | 8.03% and 5.68% | -1.43% and -0.81% | 0.98% and 0.04% | 1.89% and -3.36%
19 | FC(F)(F)CNc1nccc(-c2cnn3ncccc23)n1 | 2.92% | 1.76% | -1.8% | -0.19% | 2.27% | 3.96% | 3.98% | -5.51% | -3.04% | -0.18%
20 | Nc1nccc(-c2c(-c3ccc(F)cc3)ncn2C2CCNCC2)n1 | 18.1% and 7.68% | 7.21% | -1.75% and 1.85% | 1.07% and 4.79% | 8.31% and 7.82% | -4.6% and -5.2% | 0.47% and 5.61% | -1% and 0.6% | 1.09% and -0.34% | 0.33% and 1.19%
21 | CCN1CCC(C(=O)Nc2n[nH]c3nnc(-c4cccc(F)c4F)cc23)CC1 | 3.53% | 0.53% | 0.25% | -1.03% | 3.74% | -1.14% | -2.38% | 1.44% | 2.12% | 0.98%
22 | COc1ccccc1-c1cc(/C=C2\C(=O)Nc3ncc(Br)cc32)cc(Br)c1O | 13.2% | 2.48% | 7.63% | 7.94% | 26.1% | 4.87% | 17.1% | 2.16% | 14.7% | -6.56%
23 | Fc1cccc(COc2ccc(Nc3ncncc3C#Cc3ccccc3)cc2Cl)c1 | 15.1% | 1.12% | 1.28% | 7.63% | 4.43% | 4.7% | 9.06% | -1.92% | -0.3% | -5.72%
